# Only some compounds are listed: those with a hit (about 2.4% of all), similar ones and a draw of the others.
# Pol kappa inh: blocks human DNA polymerase kappa activity; AID 588579; Potency, µM (titrated, usually from 107 µM), without a hit: at the highest dose activity, negative = inhibition, actives largely listed as inhibitors; purified Pol kappa, fluorescent DNA synthesis assay, 10 min; actives 0.53% (n = 400,000); Q9UBT6; also: % is scaled to controls: 0 for no effect and ±100 for the full control effect
#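 Fluorescent qHTS in 1536-well format: enzyme (10 nM) and compound sat 15 min at room temperature before 50 nM substrate (final) was added. Signal taken at 0 and 10 min; no-enzyme buffer wells were negative controls.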
# Pol iota inh: inhibitors of human DNA polymerase iota | Pol iota fluorescent replication assay, 10 min | Q9UNA4 | actives 1% (n = 390,000) | Potency, µM (highest dose often 115 µM), for the others: at the highest dose activity, negative = inhibition, usual class: inhibitors
#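 Pol iota at 10 nM preincubated 15 min with compounds at room temperature; reaction started with fluorescent substrate, 50 nM final. Fluorescence read kinetically at 0 and 10 min; buffer-only wells as negative control.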
# WRN inhibitor: blocks human WRN helicase; WRN helicase unwinding, fluorescent forked duplex, kinetic; Potency, µM (top dose mostly 114 µM), inactives show at the top dose activity change, negative = inhibition, usual class: inhibitors; actives 0.46% (n = 360,000); also: % is scaled to controls: 0 for no effect and ±100 for the full control effect; nearly all actives have a fitted effect of over 55% in size
#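 Kinetic fluorescence helicase assay: unwinding of a quenched forked DNA duplex (100 nM final) with 2 mM ATP final raises red fluorescence (525/598 nm). Compounds sat 15 min at room temperature with 20 nM WRN beforehand.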
# Pol beta inh: DNA polymerase beta (human) inhibition; P06746; Pol beta primer extension/strand displacement, fluorescence kinetic; Potency, µM (doses to about 114 µM), inactives show top-dose activity change, negative = inhibition, actives largely listed as inhibitors; actives 1.3% (n = 340,000); AID 485314; also: % is scaled to controls: 0 for no effect and ±100 for the full control effect
#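 Values derive from four-parameter Hill fits of normalized kinetic data: reads at 0 and 10 min following addition of 50 nM substrate to 10 nM Pol beta preincubated 15 min with compound.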
# POLH inh: DNA polymerase eta (human) inhibition. AID 588591. Q9Y253. Potency, µM (titrated, usually from 114 µM), for the others: top-dose activity change, negative = inhibition, hits mostly inhibitors. recombinant Pol eta, fluorescent DNA replication assay. actives 1.2% (n = 390,000); also: % is scaled to controls: 0 for no effect and ±100 for the full control effect
#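 Pol eta (10 nM) was preincubated with compounds for 15 min at room temperature, after which fluorescent replication substrate (50 nM final) was added to start the reaction. Fluorescence was read kinetically at 0 and 10 min.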
# FEN1 inhibitor: human FEN1 inhibition. Recombinant FEN1 flap cleavage, fluorescence, 15 min. Potency, µM (highest dose often 114 µM), without a hit: top-dose activity change, negative = inhibition, most hits filed as inhibitors. P39748. actives 0.35% (n = 390,000); also: % is scaled to controls: 0 for no effect and ±100 for the full control effect; nearly all actives have a fitted effect of over 65% in size
# Target sequence (P39748 whole entry, looked up): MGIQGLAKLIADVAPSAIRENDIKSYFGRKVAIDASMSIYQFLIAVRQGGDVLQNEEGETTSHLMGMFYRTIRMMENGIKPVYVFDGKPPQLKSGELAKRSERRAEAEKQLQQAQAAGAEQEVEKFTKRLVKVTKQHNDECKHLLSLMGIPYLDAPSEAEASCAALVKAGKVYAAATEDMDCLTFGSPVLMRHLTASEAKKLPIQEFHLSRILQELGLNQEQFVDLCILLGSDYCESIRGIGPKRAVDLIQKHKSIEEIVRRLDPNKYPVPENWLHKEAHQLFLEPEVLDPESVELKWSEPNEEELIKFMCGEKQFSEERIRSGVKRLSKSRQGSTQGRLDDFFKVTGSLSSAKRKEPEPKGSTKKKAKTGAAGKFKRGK
#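 Quantitative HTS format: each compound was titrated, incubated with 10 nM nuclease for 15 min at room temperature, then challenged with flap substrate at 50 nM final. Signal change over 15 min gave concentration–effect curves.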
# * hit, by the source's call; ? = inconclusive; · = no result given; [ ] = another dose, or the depositor's remark. Calls follow the shape of the dose curve; as a rule, active = well fitted curve in the direction sought with a large enough effect; inconclusive = small, poorly fitted or top-dose-only effect, or another doubt; inactive = no such curve, though single readings can be large; an effect the other way counts as inactive or inconclusive. Potency is read from the fitted curve at half-maximal effect.
SMILES,Pol kappa inh,Pol iota inh,WRN inhibitor,Pol beta inh,POLH inh,FEN1 inhibitor
COc1ccc(NC(=O)CSc2nc(SC)ns2)cc1,0.8%,7.5%,1.7%,89.1µM*,-10.4%,-2.6%
CN(C)c1ccc(-c2n(C)c3ccccc3[n+]2C)cc1,-5.6%,32.2%,1.0%,23.7%,5.6%,-8.1%
Cc1cc(C)c2c(=O)[nH]c(SCC(=O)Nc3ccccc3)nc2n1,-10.4%,-1.6%,-13.5%,1.2%,9.5%,6.5%
CC1CN(C(=O)COC(=O)/C=C/c2cccc([N+](=O)[O-])c2)CC(C)O1 (centres undefined),8.2%,38.4%,6.2%,·,-13.1%,-2.0%
O=C(CSc1nc(O)cc(=O)n1-c1ccccc1)Nc1ccc2c3c(cccc13)CC2,-16.6%,?,?,35.5µM*,-28.6%,1.6%
COc1ccc(S(=O)(=O)N2CCc3ccccc32)cc1C(=O)Nc1ccc(C(N)=O)cc1,-10.0%,89.1µM*,5.6%,·,-12.2%,8.0%
O=C(O)c1ccc2c(c1)C(=O)/C(=C/c1ccccc1)C2=O,25.1µM*,?,?,-23.4%,2.82µM*,39.8µM*
COc1cc(/C=C(\C#N)C(=O)N2CCc3ccccc32)ccc1O,-12.5%,-2.4%,-7.5%,0.0%,-3.1%,-16.4%
O=C(N/N=C/c1coc2ccccc2c1=O)c1ccccc1,5.5%,45.7%,-24.1%,-1.1%,-8.9%,-8.1%
CCN(CC(=O)NCc1cccs1)C(=O)c1ccc(S(=O)(=O)Nc2ccccc2F)cc1,-12.3%,9.0%,-7.8%,·,-1.5%,-9.1%
COc1ccc(Cl)cc1NC(=O)N(C)CCc1c(C)nn(C)c1C,-4.3%[60.1 µM],28.3%,·,26.3%,-18.5%,-3.2%
O=C(Nc1ccccc1F)c1coc(=O)c(Br)c1,31.6µM*,28.2µM*,?,12.6µM*,79.4µM*,?
O=C(NCc1cccs1)c1cc(-c2ccncc2)nc2ccc(Br)cc12,·,·,·,39.8µM*,·,·
O=C(O)C1Cc2ccccc2CN1C(=O)COc1ccc(Cl)cc1 (centres undefined),-20.3%,-16.8%,-6.0%[11.6 µM],-27.2%,31.6µM*,-0.6%
Cc1[nH][nH]c(=O)c1C(c1c(C)[nH][nH]c1=O)c1cn(Cc2ccccc2Cl)c2ccccc12,-15.0%,5.62µM*,-32.3%,-15.5%,?,-30.1%
COc1ccc(/[N+]([O-])=C/c2ccco2)cc1,-14.0%,?,10.2%,·,89.1µM*,-17.9%
O=C(Cc1ccc(S(=O)(=O)N2CCCC2)s1)N1CCN(c2ccccc2)CC1,0.4%,54.5%,-3.7%,31.6µM*,-9.1%,4.6%
CCc1ccc(-c2nc(CS(=O)CC(=O)NCc3ccco3)c(C)o2)cc1 (centres undefined),-10.0%,12.0%,-5.0%,?,89.1µM*,13.3%
COc1cccc(C(C)(O)c2nc(-c3cc4ccccc4o3)cs2)c1 (centres undefined),·,·,3.5%,·,·,·
Cc1cccn2c(=O)c3cc(C(=O)NCCc4ccccc4)c(=N)n(Cc4ccco4)c3nc12,-35.4%,7.94µM*,-20.2%[11.6 µM],-16.9%,-10.5%,-1.8%
COC(=O)CCC(=O)OC1(C)C(=O)C2=CN(CCc3ccccn3)C(c3ccc(OC)cc3)=CC2=C(Br)C1=O (centres undefined),-16.1%,?,-8.4%,·,31.6µM*,-14.2%
CN=C1C=CC(=C(c2ccc(N(C)C)cc2)c2ccc(N(C)C)cc2)C=C1,-6.4%[19.4 µM],·,·,·,·,·
O=C(O)c1c2c(nc3ccc(S(=O)(=O)N4CCC(C(=O)NCc5ccccc5)CC4)cc13)CCCC2,·,·,-12.0%,·,-12.3%,·
CCOCCn1c(=O)c2c(nc3n2CCN3c2ccc(C)c(C)c2)n(C)c1=O,-7.4%,?,·,20µM*,-10.8%,9.2%
CCCn1c(SCC(=O)N2c3ccccc3Sc3ccccc32)nc2c1c(=O)n(C)c(=O)n2C,-9.5%,89.1µM*,-0.2%,-5.6%,-2.1%,9.0%
SMILES,Pol kappa inh,Pol iota inh,WRN inhibitor,Pol beta inh,POLH inh,FEN1 inhibitor
O=C(Nc1ccc2c(c1)OCCO2)c1cccc(Cl)c1Cl,-5.5%,-21.0%,4.2%,-1.0%,3.1%,-13.3%
CO/N=C(/C(=O)N[C@@H]1C(=O)N2C(C(=O)O)=C(CSC(=O)c3ccco3)CSC12)c1csc(N)n1 (some centres undefined),0.2%[19.4 µM],·,·,·,·,·
CC(=O)Nc1ccc(S(=O)(=O)Nc2nc3nc(-c4ccccc4)cc(-c4ccccc4)n3n2)cc1,79.4µM*,?,-12.2%,32.1%,-3.7%,-4.4%
Cc1ccc(-c2csc3ncnc(OCC(=O)NC(=O)NCc4ccco4)c23)cc1,-31.6%,?,-10.0%[57.1 µM],39.8µM*,79.4µM*,1.9%
COc1ccc(C2=CC3=C(Br)C(=O)C(C)(OC(=O)c4ccc(Cl)nc4)C(=O)C3=CO2)cc1 (centres undefined),?,10µM*,?,50.1µM*,22.4µM*,?
Cc1ccc(C(C)C)c(OCCCN2C(=O)NC(C)(C)C2=O)c1,-10.2%,-6.4%,-2.2%,18.9%,-3.0%,-7.8%
Fc1ccc(COc2ccc(Br)cc2CNCc2ccncc2)cc1,-8.8%,-2.0%,-8.7%,7.7%,-7.0%,-26.7%
CC1=CC(=O)C(C(C)C)=C/C1=C(\c1cc(C(C)C)c(OP(=O)(O)O)cc1C)c1ccccc1C(=O)O,-19.9%,50.9%,-20.9%,50.1µM*,79.4µM*,0.8%
Cc1ccc(C2=NN(C(=O)c3ccccc3F)C(c3ccccc3F)C2)cc1 (centres undefined),-1.6%,80.8%,-11.7%,0.0%,-7.4%,-8.6%
N.N.O=C(O)C1(C(=O)O)CCC1.[Pt],22.4µM*,-6.5%[58.9 µM],·,8.0%[57.1 µM],-2.7%[57.1 µM],·
CCOC(=O)c1ccccc1NS(=O)(=O)c1ccccc1,-16.8%,-23.1%[58.9 µM],4.9%,20.4%,-9.3%,-16.5%
CCOc1ccc(S(=O)(=O)N2CCC(N3CCN(Cc4ccc(C)cc4)C(=O)C3=O)CC2)cc1,-2.5%,1.1%,·,-10.5%,-14.7%,20.5%
CCCC[C@@H]1CNC(=S)N1CC1CCCCC1,-17.8%,17.0%,3.5%,-23.3%,-22.7%,0.8%
Cc1cccc2sc(NC(=O)C3CCCO3)nc12 (centres undefined),-4.7%,-5.8%,-3.3%,0.5%,0.2%,-1.4%
Cc1c(C(=O)N(Cc2ccco2)Cc2cccs2)oc2ccccc12,?,39.8µM*,-33.0%,·,?,-10.1%
Cc1ccccc1OCC(=O)OCC(=O)NCc1ccco1,-10.2%,22.1%,7.3%,·,-1.3%,-3.2%
CC1=NN(c2ccccc2C)C(=O)C1,3.5%,3.16µM*,0.8%[11.6 µM],·,-13.5%,-11.4%
CNC(=O)c1cc(S(=O)(=O)Nc2ccc3c(c2)OCCO3)ccc1C,-3.2%,124.4%,4.1%,23.8%,-13.4%,6.4%
Cc1ccc(C(=O)Nc2cccc(-c3cnc4ccccc4n3)c2)cc1,-0.3%[60.1 µM],25.6%,-0.5%,35.9%,-11.2%,-2.2%
